Test results from PubChem BioAssay (NCATS).
Several values for one entry are separate records, joined by “and”; a condition that tells them apart may be missing. Identical values can stand only once. Inconclusive results are not listed. Activity calls are given as the source filed them. Unless noted, how the calls were made is not given here.

Tests used:
[1] = qHTS Assay for Identifying Gametocytocidal Compounds (AID 743244; active means well fitted curve in the direction sought with a large enough effect; an effect the other way counts as inactive or inconclusive; further: potency means the concentration at half of the fitted maximal effect;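 on max response: on the % scale 0 is the no-effect control and ±100 the full control effect; actives lower the fluorescent signal which means gametocytes are killed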); details: P. falciparum 3D7 stage III-V gametocytes, alamarBlue, 72 h; max response: stronger effect = lower value
In short: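 In this qHTS viability screen, late-stage 3D7 gametocytes are incubated with compound for 72 h, then with alamarBlue for 24 h; reduced resorufin fluorescence marks killing.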

[2] = qHTS profiling for inhibitors of Plasmodium falciparum (3D7) proliferation (AID 743322);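 further: infected erythrocytes exposed to compound for 72 h before lysis; 100% = DMSO vehicle wells and 0% = 0.29 µM artemisinin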; details: P. falciparum 3D7 proliferation; at 28.7 µM (top of the series) unless noted
In short: (§1)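 Parasite DNA was quantified by SYBR Green I fluorescence (ex 485, em 535 nm) after overnight lysis in saponin/Triton buffer at room temperature. Cultures at 0.3% parasitemia and 2.5% hematocrit were first exposed to compound for 72 h at 37 C; signals were normalised to artemisinin (0.29 uM) and vehicle wells.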

[3] = qHTS profiling for inhibitors of Plasmodium falciparum (DD2) proliferation (AID 743323); details: lower = more inhibition; at 28.7 µM (top of the series) unless noted
In short: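 1536-well qHTS; infected RBCs 0.3% parasitemia/2.5% Hct final; cpd 72 h 37 C 5% CO2; lysis buffer + SYBR Green I, o/n RT dark; FI 485/535; norm. to 0.29 uM artemisinin and DMSO, plate-stack corrected.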

[4] = qHTS profiling for inhibitors of Plasmodium falciparum (HB3) proliferation (AID 743324; active means well fitted curve in the direction sought with a large enough effect; an effect the other way counts as inactive or inconclusive;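 further: 100% = DMSO vehicle wells and 0% = artemisinin-treated control wells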); details: Plasmodium falciparum HB3 blood-stage proliferation; at 28.7 µM (top of the series) unless noted
In short: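 SYBR Green fluorescence (485 ex/535 em) of lysed cultures, incubated overnight at room temperature in the dark, quantifies parasite DNA. Infected erythrocytes at 0.3% parasitemia and 2.5% hematocrit were exposed 72 h; values normalized to DMSO and 0.29 uM artemisinin controls.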

[5] = qHTS profiling of the MIPE4 collection as inhibitors of Plasmodium falciparum (3D7) proliferation (AID 743344);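 further: scaled between DMSO vehicle wells and 0.29 µM artemisinin as full inhibition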; details: P. falciparum 3D7 in erythrocytes, SYBR Green DNA fluorescence, 72 h; at 28.5 µM (top of the series) unless noted
In short: as §1

[6] = qHTS profiling of the MIPE4 collection as inhibitors of Plasmodium falciparum (DD2) proliferation (AID 743345); details: P. falciparum Dd2 in erythrocytes, SYBR Green DNA, 72 h; at 28.5 µM (top of the series) unless noted
In short: as §1

[7] = qHTS profiling of the MIPE4 collection as inhibitors of Plasmodium falciparum (DD2) proliferation (Rep 2) (AID 743346); details: P. falciparum Dd2 in erythrocytes, SYBR Green DNA, 72 h; at 28.5 µM (top of the series) unless noted
In short: as §1

[8] = qHTS profiling of the MIPE4 collection as inhibitors of Plasmodium falciparum (HB3) proliferation (AID 743347);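 further: plate controls were DMSO vehicle wells for no effect and artemisinin wells for full effect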; details: P. falciparum HB3 in erythrocytes, SYBR Green DNA, 72 h; at 28.5 µM (top of the series) unless noted
In short: as §1

[9] = Cell Proliferation Assay Versus the ED40515 IL2 Independent ATL cell lines (AID 1053194; calls by dose curve); details: ED40515 IL2-independent ATL cells
In short: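 CellTiter-Glo luminescence, read after 15 min at RT, gave viability of IL-2-free ED40515 cells (1000/well, RPMI plus 5% FBS) following 48 h drug exposure at 37C. Control wells held DMSO or 9.2 uM bortezomib.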

[10] = qHTS assay for cell viability of the p53RE-bla HCT-116 cell line (AID 743292; active means well fitted curve in the direction sought with a large enough effect; an effect the other way counts as inactive or inconclusive; further: on the % scale 0 is the no-effect control and ±100 the full control effect; nearly all actives have a fitted effect of over 55% in size)
In short: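 In this qHTS counter-screen, metabolically competent p53RE-bla HCT-116 cells were counted via their ATP content. Compounds were applied for 16 h at 37 C and luciferase-coupled luminescence was measured.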

Row | SMILES | max response [1] | remaining parasite growth % (stronger effect = lower value) [2] | activity, percent of control [3] | remaining proliferation (% of control), lower = more inhibition [4] | parasite growth, % of DMSO control [5] | parasite growth remaining, % of DMSO control (lower = more inhibition) [6] | parasite growth, % of control (lower = inhibition) [7] | growth, % of control [8] | Potency [9] | Potency [10] | Potency [1]
1 | CC(C)c1onc(-c2c(Cl)cccc2Cl)c1COc1ccc(/C=C/c2cccc(C(=O)O)c2)c(Cl)c1 | 14.5% (inactive) | 28.5% | 74.9% | 71.7% |  |  |  |  |  |  | 
2 | Cc1csc(NC(=O)c2sc3nc4c(c(C(F)(F)F)c3c2N)CCC4)n1 | 13.6% (inactive) | 100% | 101% | 87.9% | 44.6% | 90.9% | 62.4% | 78.3% | 26.4 µM (active) |  | 
3 | C[C@]1(c2nc3c(C(N)=O)cccc3[nH]2)CCCN1 | 20.1% (inactive) | 93.1% | 87.4% | 94% | 88.7% | 94.9% | 85.5% | 88.5% |  |  | 
4 | NC[C@H](O)c1ccc(O)c(O)c1 | 20.6% (inactive) and 26.6% (inactive) |  |  |  | 71.5% | 97.8% | 78.3% | 82.4% |  | inactive | 
5 | CO[C@@H]1[C@H](N(C)C(=O)c2ccccc2)C[C@H]2O[C@]1(C)n1c3ccccc3c3c4c(c5c6ccccc6n2c5c31)C(=O)NC4 |  |  |  |  |  |  |  |  |  |  | 5.9 µM (active)
6 | Cc1ccc2c(c1)C(=O)[C@@]1(O)CCN(c3ccccc3)C1=N2 | -1.35% (inactive) | 104% | 112% | 36.1% |  |  |  |  |  |  | 
7 | CCOC(=O)C1=C[C@@]2(CC)CCCN3CCc4c(n1c1ccccc41)[C@H]32 | -2.64% (inactive) | 66.2% [at 18.4 µM] | 56.5% [at 18.4 µM] |  |  |  |  |  |  |  | 
8 | O=C1CCC(N2C(=O)c3ccccc3C2=O)C(=O)N1 (centres undefined) | 18.1% (inactive) and 27% (inactive) |  |  |  | 93.4% | 88.8% | 142% | 114% |  | inactive | 
9 | CCc1ccc(CCOc2ccc(CC3SC(=O)NC3=O)cc2)nc1 (centres undefined) | 40% (inactive) and -8.95% (inactive) | 92% | 103% |  | 89.3% | 90.1% | 79.4% | 63.3% | 23.5 µM (active) |  | 
10 | NS(=O)(=O)c1cc2c(cc1Cl)NC=NS2(=O)=O | -0.751% (inactive) and 21.2% (inactive) |  |  |  | 88.5% | 91.5% | 125% | 105% |  | inactive | 
11 | CNC(=O)c1ccc(N2C(=S)N(c3ccc(C#N)c(C(F)(F)F)c3)C(=O)C2(C)C)cc1F | 12% (inactive) | 87.6% | 87.8% | 62.8% | 53.9% | 86.3% | 53.7% | 41.9% | 23.5 µM (active) |  | 
12 | COc1ccc2nc(S(=O)Cc3ncc(C)c(OC)c3C)[nH]c2c1 (centres undefined) | -5.18% (inactive) and -4.42% (inactive) | 91.3% and 101% | 93.3% and 100% | 79.1% and 76.7% | 61.2% | 95% | 72.1% | 84.6% |  | inactive | 
13 | CCOc1cc(C=C2C(=O)N(c3ccccc3)N=C2C)cc(Cl)c1OCC(=O)OC | 28.7% (inactive) | 88.1% | 92.3% | 102% | 102% | 97.3% | 106% | 98.7% |  |  | 
14 | Cc1cc(-c2nnc3n2CCCCC3)c(C)n1-c1ccc(F)cc1 |  | 7.99% | 9.31% | 0.91% |  |  |  |  |  |  | 18.7 µM (active)
15 | CC(=O)Oc1ccccc1C(=O)O | -2.57% (inactive) and 13.2% (inactive) |  |  |  | 93.6% | 90.5% | 90.6% | 94.6% |  | inactive | 
16 | Cc1[nH]c(=O)c(C#N)cc1-c1ccncc1 | -5.95% (inactive) and 11% (inactive) and 13.2% (inactive) |  |  |  | 15.2% | 14.6% | 36.4% | 9.94% |  | inactive | 
17 | COc1ccc2c3n(c(=NC(=O)c4cccnc4)nc2c1OC)CCN3 | -25% (inactive) | 0.12% | 12.2% | 1.47% | 5.7% | 10.1% | 7.17% | 3.38% | 23.5 µM (active) |  | 
18 | O=C(OCC#CCSc1nnc(-c2ccc3ccccc3c2)o1)c1cc2ccccc2s1 | 9.28% (inactive) | 117% | 105% | 125% |  |  |  |  |  |  | 
19 | CN(C)c1ccc(C2Nc3ccc4ccccc4c3C3=C2C(=O)CC(C)(C)C3)cc1Br (centres undefined) | -26.5% (inactive) | 2.48% | 6.15% | 1.79% | 28.5% | 15% | 33.7% | 78% |  |  | 
20 | CNC(=O)c1ccccc1Sc1ccc2c(/C=C/c3ccccn3)n[nH]c2c1 | 40.9% (inactive) |  |  |  |  |  |  |  |  |  | 
21 | CCN(CCCO)CCCOc1ccc2c(Nc3cc(CC(=O)Nc4cccc(F)c4)[nH]n3)ncnc2c1 |  | -1.31% | 1.34% | 0.759% |  |  |  |  |  |  | 0.743 µM (active)
22 | CCCC(CCC)C(=O)O | 8.46% (inactive) and 5.84% (inactive) |  |  |  |  | 103% | 148% | 111% |  | inactive | 
23 | CNC[C@H](O)c1cccc(O)c1 | -1.17% (inactive) and 7.6% (inactive) |  |  |  | 102% | 98.1% | 94.6% | 92.6% |  | inactive | 
24 | COc1ccc(-c2oc3cc(OC)ccc3c2C(=O)c2ccc(C#N)cc2)cc1 | 8.18% (inactive) | 62.8% | 77% | 23.4% | 23.1% | 81.9% | 14.8% | 16.7% |  |  | 
25 | O=NN(CCCl)C(=O)NCCCl | 10.6% (inactive) and 5.39% (inactive) |  |  |  |  |  |  |  |  | inactive | 
26 | CCc1cc(Nc2nccc(-c3c(-c4ccc(OC)c(C(=O)Nc5c(F)cccc5F)c4)nc4ccccn34)n2)c(OC)cc1N1CCC(N2CCN(S(C)(=O)=O)CC2)CC1 |  | -0.479% | 0.369% | -0.677% | 4.93% | 6.42% | 14.9% | 4.27% |  |  | 3.72 µM (active)
27 | CC[C@H](Nc1ncnc2nc[nH]c12)c1nc2cccc(F)c2c(=O)n1-c1ccccc1 | 14.6% (inactive) |  |  |  |  |  |  |  |  |  | 
28 | Nc1ncnc2nc(-c3ccc(N4CCOCC4)nc3)cc(-c3cccc(Br)c3)c12 | -13.8% (inactive) |  |  |  |  |  |  |  |  |  | 
